High-throughput results (PubChem)
An excerpt weighted towards active compounds, which were near 14% of everything screened.
Pf growth 48h = P. falciparum growth inhibition at 48 hours (one generation). P. falciparum luciferase growth in erythrocytes, 48 h. Potency, µM (highest dose often 28.7 µM), actives largely listed as inhibitors. 5.9% of 310,000 active. AID 504832
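A one-generation exposure of luciferase-tagged malaria parasites in RPMI 1640/Albumax erythrocyte culture, 37 C and 5% CO2. Inhibition is inferred from decreased luminescence after adding detection reagent.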
Pf growth 96h = P. falciparum growth inhibition at 96 hours; P. falciparum luciferase reporter growth, 96 h; Potency, µM (series often up to 28.7 µM), hits mostly inhibitors; 6.9% of 320,000 active; AID 504834
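Parasite growth measured via integrated firefly luciferase reporter in P. falciparum. Infected erythrocytes at 2% hematocrit, 0.05% parasitemia final were treated 96 hours at 37 C under 5% CO2, and luminescence was read.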
HCMV inh = human cytomegalovirus inhibition | HFF cells, HCMV-luciferase reporter, 72 h; stronger effect = lower value | activity change, negative = inhibition, % at 57.5 µM | 4.5% of 410,000 active; in the data active means activity change below about -60%; inconclusive means no clear call, values can overlap the other calls; inactive means above about -39%
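Human foreskin fibroblasts infected with luciferase-reporter HCMV at MOI 1 PFU/cell, compounds at two doses. Luciferase measured 72 h post infection; normalized to buffer-only basal and Salinomycin (10uM) controls.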
Lassa entry inh = inhibitors of Lassa virus binding or cell entry | AID 540256 | Potency, µM (doses to about 37.9 µM), most hits filed as inhibitors | Lassa virus pseudotype entry inhibition, cell reporter | 1.2% of 300,000 active; calls by dose curve; tested in HEK293 cells; further: nearly all actives have a fitted effect of over 50% in size
Marburg entry inh = Marburg virus entry inhibition; 1.8% of 300,000 active; Potency, µM (titrated, usually from 37.8 µM), hits mostly inhibitors; Marburg virus pseudotyped entry inhibition, cell reporter; calls by dose curve; tested in HEK293 cells
HCV inh = blocks hepatitis C virus; AID 651820; Huh7.5.1 HCVcc-Cre infection, luciferase reporter, 44 h; Potency, µM (series often up to 41.8 µM), actives largely listed as inhibitors; 3.4% of 340,000 active
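HCVcc-Cre virus at an moi near 0.5 was added right after compound to cells cultured 4 h from seeding (1,000 cells/well). Luciferase activity was determined 44 h later, 15 min after substrate addition at RT.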
Hits are given with their value; 0 = inactive; ? = inconclusive; - = no result shown; ! = not active in a repeat; [ ] = remark or other dose. Unless noted, the call rests on the fitted dose curve; in most records, active means well fitted inhibition curve with a large enough effect; inconclusive means small, poorly fitted or top-dose-only effect, or another doubt; inactive means no such curve, though single readings can be large or run the other way.

SMILES	Pf growth 48h	Pf growth 96h	HCMV inh	Lassa entry inh	Marburg entry inh	HCV inh
O=C(Nc1ccc(F)cc1)N1CCN(C/C=C/c2ccccc2)CC1	?	0	0	0	?	?
Cc1ccc(-n2c(C)nc3c(cnn3-c3ccc(C)c(C)c3)c2=O)cc1C	-	0	-67	-	-	0
CCCn1c(N)c(C(=O)CSc2nc3ncc(Cl)cc3[nH]2)c(=O)n(C)c1=O	?	?	0	-	-	0
CCOc1ccc(-c2nc(SCC(=O)NC3CCCC3)c(-c3ccccc3)[nH]2)cc1OC	-	-	0	0	?	-
COc1ccc(N2CCN(S(=O)(=O)c3ccc4c(c3)CC(C)N4C(C)=O)CC2)cc1 (centres undefined)	-	-	-72.4	0	-	-
CCCNC(=O)c1cc2c(c(-c3cccc(-c4cc5ccccc5o4)c3)n1)[C@H](CCO)N(C(=O)NC(C)C)C2	-	-	-88	-	-	-
Cc1cc(C)cc(NC(=O)CN2C(=O)COc3ccc(S(=O)(=O)N4CCCC4)cc32)c1	0	?	0	-	-	0
O=c1cc(C(F)(F)F)[nH]c2ccc(C(F)(F)F)cc12	?	?	-97.4	?	?	?
O=C(O)c1cccc(NC(=O)c2ccc(S(=O)(=O)c3ccccc3)cc2)c1	0	11.7µM	0	0	?	0
COc1cccc(Nc2nc(N)c([N+](=O)[O-])c(N3CCOCC3)n2)c1	?	14.7µM	0	-	-	0
O=C(COC(=O)Cc1ccccc1)Nc1ncc(Cl)cc1Cl	-	0	?	0	0	0
Cc1cc(C)c(NC(=O)Nc2sc3nc4n(c(=O)c3c2C)CCC(C)CC4)c(C)c1 (centres undefined)	-	-	0	-	0	-
CCCOc1ccccc1C1CC(=O)NC2=C1C(=O)CCC2 (centres undefined)	?	0	0	?	?	?
CCOC(=O)C(Oc1ccc2c(-c3ccccc3)cc(=O)oc2c1C)c1ccccc1 (centres undefined)	12µM	?	0	?	0	?
CCOCCCn1c(=N)c(C(=O)NCc2ccccc2)cc2c(=O)n3ccccc3nc21	-	-	0	0	?	-
O=C(NC1CC(=O)N(c2cccc(F)c2)C1)C1CCCC1 (centres undefined)	-	-	0	0	-	-
CC(=O)N1/C(=C/c2ccc(N(C)C)cc2)C(=O)c2ccccc21	0	?	0	?	12.6µM	0
CCN(CC)S(=O)(=O)c1ccc(N2CCCC2)c(NC(=O)c2ccc(OC)cc2OC)c1	13µM	?	0	?	?	?
COc1ccc(-c2c(C(C)=O)c(C)nc3sc4c(c23)NC(c2ccccc2)NC4=O)cc1 (centres undefined)	0	?	0	0	0	0
COC(=O)[C@@]12C[C@@H](CC(=O)N3CCOCC3)C(=O)N(Cc3cccc4ccccc34)C1=CCC(C)(C)C2	-	-	0	-	-	-
O=C(N/N=C/c1ccc([N+](=O)[O-])o1)c1sc2ccccc2c1Cl	?	1.7µM	?	-	-	?
Cc1ccc(CNC(=O)C(=O)NCC(c2cccnc2)N2CCN(c3ccccc3F)CC2)cc1 (centres undefined)	-	-	-72	?	-	-
CCCOc1ccc(N2C(=O)CC(NCc3cccs3)C2=O)cc1 (centres undefined)	0	5.2µM	0	0	0	0
c1ccc(-n2cccc2CNC2CCCCC2)cc1	0	0	-	0	21µM	0
COc1ccc2c(c1)CCc1c(C(=O)Nc3c(C)nn(Cc4ccccc4)c3C)noc1-2	-	0	-67!	0	0	8.9µM
SMILES	Pf growth 48h	Pf growth 96h	HCMV inh	Lassa entry inh	Marburg entry inh	HCV inh
O=C(N/N=C/C(Br)=C/c1ccccc1)c1cnccn1	?	?	-61	?	?	0
Cc1sc(NC(=O)c2cc(-c3ccccc3)nc3ccccc23)c(C(N)=O)c1C	0	0	0	0	?	12.6µM
COc1cccc(C(=O)N/N=C/C(Br)=C/c2ccccc2)c1	13µM	0	?	0	?	?
O=C(Cn1c(-c2cccs2)cc2cc(F)ccc21)N1CCN(c2ccccc2)CC1	-	-	0	0	-	-
COc1ccc(-c2nc(C)c(CCNC(=O)C(=O)Nc3cccc(F)c3)s2)cc1OC	-	-	0	0	-	-
Cc1cccc(-n2nnc(-c3nc(-c4cccs4)no3)c2N)c1C	-	-	0	0	-	-
CCc1ccc2oc(-c3ccc(OC)cc3)cc(=Nc3c(C)n(C)n(-c4ccccc4)c3=O)c2c1	0	?	?	-	-	10µM
O=C(Nc1ccc(Nc2ccccc2)cc1)c1cc([N+](=O)[O-])ccc1Cl	?	?	0	-	-	11µM
Cc1ccc(S(=O)(=O)NCc2nnnn2-c2ccc(F)cc2)cc1	-	-	0	-	-	-
Cc1ccccc1NC1c2ccccc2C(=O)N1Cc1ccco1 (centres undefined)	-	8.3µM	0	-	-	0
CC(=O)c1ccc(S(=O)(=O)NCCC(=O)OCC(=O)N(Cc2ccccc2)C(C)(C)C)cc1	?	0	0	0	?	0
Cc1ccc(-c2cc(C(=O)Nc3c(C)n(C)n(-c4ccccc4)c3=O)no2)cc1	0[1.15 µM]	0	0	0	?	0
Cc1ccc(C(=O)CN2/C(=C(\O)c3ccccc3)C(=O)c3ccccc3S2(=O)=O)c(C)c1	?	?	-	18µM	?	?
Cc1cc(C)n(-c2nc(Nc3ccccc3C(F)(F)F)nc(-n3nc(C)cc3C)n2)n1	4.1µM	0	-98	?	10µM	5.6µM
Cc1ccccc1S(=O)(=O)NC(=O)C1(C)CCN1C(=O)Cc1cccs1 (centres undefined)	-	-	0	-	-	-
COc1ccc(S(=O)(=O)N2c3ccc(Cl)cc3[C@](O)(c3ccccc3Cl)[C@@H]2C(=O)N2CCC[C@H]2C(N)=O)cc1OC	?	9.53µM	-	-	-	-
CC(C)CCN1CCN(Cc2cccn2-c2ccc(Cl)cn2)CC1CCO (centres undefined)	9.3µM	0	0	0	0	0
CC1(C(=O)Nc2ccccc2)Cc2c(-c3cccc(C(F)(F)F)c3)ccnc2O1 (centres undefined)	-	-	0	-	-	-
CC1(Oc2ccc(Cl)cc2)CCN(Cc2ccc(-c3ccccn3)cc2)C1 (centres undefined)	-	-	-82	-	-	-
Nc1ccc(-n2nnnc2CN2CCOCC2)cc1	0	?	0	0	?	0
COc1ccc(OC)c(NC(=O)C(=O)c2cn(CC(=O)N3CCCC3)c3ccccc23)c1	9.3µM	4.7µM	0	0	0	?
O=C(Nc1ccc2c(c1)CCCN2C(=O)c1cccs1)c1c(F)cccc1F	0	0	-75	?	-	?
CC1(C)CC(=O)C2=C(C1)Nc1ccccc1NC2c1ccc(F)c(F)c1 (centres undefined)	0	0	0	-	-	0
COc1ccc(-c2nnc(SCC(=O)NC3CCCC3)nc2-c2ccc(OC)c(OC)c2)cc1OC	-	-	0	?	-	-
Cc1nnc2ccc(-c3cccc(NS(=O)(=O)c4ccccc4[N+](=O)[O-])c3)nn12	0	2.9µM	0	0	0	0
COc1ccc(C(=O)c2cn(CC(=O)Nc3cc(C)ccc3C)c3nc(C)ccc3c2=O)cc1	-	-	0	0	-	-
CCOC(=O)c1c(-c2ccc([N+](=O)[O-])cc2)[nH]c2ccc(C)cc12	-	-	0	-	-	-
CCc1nn(CCCC(=O)N2CCN(c3cc(Cl)ccc3C)CC2)c(=O)c2cc3occc3n12	-	-	0	0	0	-
CCN1C(=O)[C@H]2[C@@H](c3ccc(-c4ccccc4)c(OC)c3)N[C@@](CC(C)C)(C(=O)OC)[C@H]2C1=O	-	-	0	-	-	?
